Our source for the inhibition values is PubChem BioAssay AID624330 (Southern Research Specialized Biocontainment Screening …, 2012).

Hit rate of the full screen: of about 340,000 compounds, about 2,100 (0.62%) were called active.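 The calls were made as follows: active = first-screen hits whose inhibition reached a set limit at any dose in the follow-up dose series; inconclusive = inhibition above the set first-screen limit but never retested; inactive = the rest.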 Not all results are given here. Measured potencies and affinities stand elsewhere.

For this experiment, the target named is Rac GTPase-activating protein 1 (Homo sapiens) (UniProt Q9H0H5). Put plainly: blockers of MgcRacGAP-driven Rac1 GTP hydrolysis – biochemical, ADP Hunter fluorescence, primary and confirmatory, confirmation (AID 624330).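 Also: fluorescence reports GDP produced by GAP-driven GTP hydrolysis.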 Particulars: MgcRacGAP-stimulated Rac1 GTP hydrolysis, at 30 µM, active compounds read high, GST-tagged Rac1 F28L mutant substrate.
Rac GTPase-activating protein 1 (Homo sapiens), sequence (Q9H0H5 whole entry, looked up): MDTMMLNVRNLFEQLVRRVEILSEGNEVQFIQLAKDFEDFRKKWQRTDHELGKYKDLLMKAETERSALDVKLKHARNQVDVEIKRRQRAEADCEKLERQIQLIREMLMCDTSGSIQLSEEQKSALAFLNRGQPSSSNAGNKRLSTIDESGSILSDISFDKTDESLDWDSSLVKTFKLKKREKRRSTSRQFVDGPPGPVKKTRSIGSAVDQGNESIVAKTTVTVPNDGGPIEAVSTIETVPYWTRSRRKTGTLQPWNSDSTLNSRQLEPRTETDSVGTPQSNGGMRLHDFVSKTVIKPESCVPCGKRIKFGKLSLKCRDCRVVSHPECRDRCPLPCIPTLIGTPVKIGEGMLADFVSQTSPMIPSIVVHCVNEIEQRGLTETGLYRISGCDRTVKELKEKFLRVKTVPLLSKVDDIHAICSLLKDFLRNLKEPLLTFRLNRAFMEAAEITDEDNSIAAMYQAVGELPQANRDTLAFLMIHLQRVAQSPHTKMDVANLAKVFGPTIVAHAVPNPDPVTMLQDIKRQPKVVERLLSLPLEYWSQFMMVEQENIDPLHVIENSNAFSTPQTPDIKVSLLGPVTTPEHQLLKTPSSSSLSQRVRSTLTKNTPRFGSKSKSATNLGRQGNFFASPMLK
Turning to `CCOc1ccc(C(C(=O)NCC2CCCO2)N(Cc2ccccc2)C(=O)c2snc(C(N)=O)c2N)cc1` (stereo not given), the inhibition (usually the relative decrease from the control value, in per cent) is 6.27% (inactive). Then `C=CCc1cc(C=O)cc(OCC)c1O`, with 4.85% (inactive); and `C=CCc1cc(/C=N/n2cnnc2)cc(OCC)c1O`, with 8.86% (inactive); and `CCC(/C=C1\Oc2ccc(OC)cc2N1C)=C\c1sc2ccccc2[n+]1CCCS(=O)(=O)[O-]`, with 20.6% (inactive).

On to `CSc1sc2ccccc2[n+]1CCCS(=O)(=O)[O-]`, for which the inhibition was 6.67% (inactive). For `O=C(COC(=O)c1cc(S(=O)(=O)N2CCOCC2)ccc1Cl)NCc1ccccc1`, the inhibition is -0.98% (inactive). Then `O=C(COC(=O)/C=C/c1ccc([N+](=O)[O-])cc1)Nc1ccc2[nH]c(=O)[nH]c2c1`, with 8.57% (inactive); and `COc1ccc(Br)cc1CN(C)CC(=O)NCc1ccc(F)cc1`, with 30.8% (inactive). Then `COc1ccc(Br)cc1CN(C)CC(=O)NCCc1ccc(S(N)(=O)=O)cc1`, with -1.98% (inactive). Then `COc1cccc(CNS(=O)(=O)c2ccc(N3CCCC3=O)cc2)c1`, with 1.52% (inactive); and `Cc1ccccc1NC(=O)c1cccc(S(=O)(=O)N2CCCCC2)c1`, with 3.86% (inactive). Regarding `CC(C)C(O)(CC#CCN1CCCC1)c1ccccc1` (stereo not given), the inhibition is 6.41% (inactive). On to `CCn1cc(CN2CCC(C(=O)Nc3cccc(-c4cccc(OC)c4)c3)CC2)c(C)n1`, for which the inhibition is 4.15% (inactive). For `Cc1ccc(OCCOC(=O)Cn2nc(C)c([N+](=O)[O-])c2C)cc1` the value was 7.43% (inactive); for `Cc1cccc(C)c1OCC(O)CN1CCN(c2ccccc2)CC1` (stereo not given), 4.36% (inactive); for `O=C(Oc1ccc(/C=N/n2cnnc2)cc1)c1cccc([N+](=O)[O-])c1`, 13.5% (inactive).

On to `Cc1cccc(C(=O)Oc2ccc(/C=N/NC(=O)Cc3ccc([N+](=O)[O-])cc3)cc2)c1`, for which the inhibition was 1.03% (inactive).

Take `CC1=NNC(=O)C1CC(=O)N/N=C/C(C)=C/c1ccccc1` (stereo not given): the inhibition was 13.2% (inactive). For `Cn1c(=O)c2c(nc(CN3CCCCC3)n2CCc2ccccc2)n(C)c1=O` the value was 18.6% (inactive); for `Cc1ccc(OCC(=O)N2CCN(S(=O)(=O)c3ccccc3[N+](=O)[O-])CC2)cc1`, 5.54% (inactive); for `COc1ccc(/C=N/NC(=O)CC(=O)NC2CCCCC2)cc1`, 6.51% (inactive). Then `C=CCOc1ccc(/C=N/NC(=O)C(C)Sc2ccccn2)cc1OC` (stereo not given), with 6.97% (inactive); and `COc1ccc(/C=N/NC(=O)CCCC(=O)NC2CCCCC2)cc1`, with 2.54% (inactive); and `COc1cc(/C=N/NC(=O)CCC(=O)NC2CCCCC2)ccc1C`, with 9.37% (inactive).

As for `Cc1ccc(/C=N/NC(=O)NN(C)c2ncc(C(F)(F)F)cc2Cl)cc1`, the inhibition was 4.41% (inactive). For `COC(=O)c1ccc(/C=N/NC(=O)CC(=O)NC2CCCCC2)cc1` the value was -3.55% (inactive); for `CCCOc1ccc(/C=N/NC(=O)C(C)Sc2ccccn2)cc1OCC` (stereo not given), 9.98% (inactive). Then `CN(NC(=O)Nc1ccc(Cl)cc1)c1ncc(C(F)(F)F)cc1Cl`, with 7.17% (inactive).

With `CCS(=O)(=O)N1CCC(C(=O)Nc2cc(Cl)ccc2O)CC1`, the inhibition is 6.74% (inactive).

In the case of `Cn1cc(CN2CCCC(C(=O)c3nccn3C)C2)c(-c2cccc(Cl)c2)n1` (stereo not given), the inhibition is 0.46% (inactive).

Regarding `COc1ccc(C)c2sc(N(CCCN(C)C)C(=O)CS(=O)(=O)c3ccc(F)cc3)nc12`, the inhibition is 2.17% (inactive). For `CCOC(=O)Cc1nnc(NC(=O)CSc2ccc(Cl)cc2)s1` the value was 0.78% (inactive); for `COc1ccc(C(=O)O/N=C(/c2ccccc2)c2ccncc2)cc1`, 4.95% (inactive); for `COc1ccc(C2C(=O)c3ccccc3C2=Nc2ccc(Br)cc2)cc1` (stereo not given), 8.86% (inactive). `CCC(C)[C@H](NC(=O)OC(C)(C)C)C(=O)N/N=C/c1ccc2cc(OC)ccc2n1` (stereo not given in full): the inhibition was 7.33% (inactive).

Consider `NS(=O)(=O)c1ccc(NC(=O)COC(=O)CCCN2C(=O)c3cccc4cccc(c34)C2=O)cc1`, for which the inhibition was 1.26% (inactive). For `Cc1cc(C(=O)Nc2ccc(F)cc2F)on1` the value was 9.92% (inactive).

With `CCn1c(SCC(=O)NCc2ccc(F)cc2)nc2c(c1=O)SC(C)C2` (stereo not given), the inhibition is 18% (inactive).

Consider `COc1ccc(C=NNC(=O)CCCC(=O)NN=Cc2ccc(OC)c(O)c2)cc1O`, for which the inhibition was 23% (inactive). For `O=C(CSc1cccc2cccnc12)N/N=C/c1cccc(O)c1` the value was 3.05% (inactive); for `COc1cccc(/C=N/NC(=O)CSc2cccc3cccnc23)c1`, 5.24% (inactive); for `Oc1ccc(/C=N/NC(=S)NC2CC3CCC2C3)cc1` (stereo not given), 16.9% (inactive).

On to `C=CCOc1cccc(/C=N/NC(=O)C(OC)c2ccccc2)c1` (stereo not given), for which the inhibition was 7.19% (inactive). For `CCOc1cc(/C=N/NC(=O)C(=O)N/N=C/c2ccc(O)c(OCC)c2)ccc1O`, the inhibition was 10.8% (inactive). For `CCOc1ccc(/C=N/NC(=O)C(OC)c2ccccc2)cc1` (stereo not given) the value was 3.79% (inactive). For `COc1cccc(/C=N/NC(=S)NC2CC3CCC2C3)c1OC` (stereo not given) the value was -1.35% (inactive); for `CCCCc1nnc(NC(=O)CN2C(=O)C3CCCCC3C2=O)s1` (stereo not given), 6.64% (inactive). Then `O=C(N/N=C\c1cn[nH]c1-c1ccccc1)c1ccc([N+](=O)[O-])cc1`, with 9.27% (inactive); and `O=S(=O)(c1ccc(Cl)cc1)N1CCN(Cc2cccnc2)CC1`, with 2.76% (inactive).

With `Cc1c(C(=O)N2CCN(S(=O)(=O)c3ccccc3)CC2)oc2ccc(Br)cc12`, the inhibition was 2.23% (inactive). Then `Cc1ccccc1SCC(=O)NCC(c1ccc(F)cc1)N1CCOCC1` (stereo not given), with 8.44% (inactive); and `N#CC1(NC(=O)CN2CCc3ccccc3C2)CCCC1`, with -8.1% (inactive); and `C#CCN1C=CC(=O)[C@@H](OC(=O)Nc2ccc(C)cc2)[C@H]1c1ccccc1Br`, with -0.32% (inactive).

On to `O=C(O)C1C2C=CC(C2)C1C(=O)NC1CCS(=O)(=O)C1` (stereo not given), for which the inhibition is 10.3% (inactive). For `O=C(NNC(=O)c1cccc(C(F)(F)F)c1)c1ccncc1` the value was 8.11% (inactive); for `Cc1cc(SCC(=O)Nc2ccc(O)cc2)n2ncc(-c3ccccc3)c2n1`, 4.14% (inactive); for `CC1(C)N=C(SCC(=O)Nc2ccc(Cl)cc2)C(c2ccc(Cl)cc2)=N1`, 2.66% (inactive). Regarding `COc1cc(C(=O)NNC(=O)c2cc(=O)[nH]c3ccccc23)cc(OC)c1OC`, the inhibition is 5.5% (inactive). For `COc1cc(/C=N/NC(=O)Nc2ccccc2)ccc1OC(C)=O` the value was 13.7% (inactive); for `CCOc1ccc(/C=N/NC(=O)Nc2ccccc2)cc1`, 10.7% (inactive). For `CCN(CC)S(=O)(=O)c1ccc(OC)c(NC(=O)c2cn(CC)c3nc(C)ccc3c2=O)c1` the value was 7.32% (inactive); for `CCOC(=O)COc1cccc2c(=O)n(CC(N)=O)ccc12`, 3.81% (inactive); for `COc1ccc(C=C2NC(=S)NC2=O)cc1`, 14.2% (inactive). For `CCOc1ccc(/C=C2\NC(=S)NC2=O)cc1` the value was -0.61% (inactive); for `CC(=O)Nc1ccc(OC(=O)c2ccc(Cl)cc2)cc1`, -3.42% (inactive). For `COC(=O)Cc1ccc(NC(C)=O)cc1`, the inhibition was 3.66% (inactive). For `CCOC(=O)/C(=C/Nc1ccc(F)c(F)c1)[N+](=O)[O-]` the value was -8.37% (inactive). For `Cc1cc(C)c2[nH]c(=O)c(C(c3nnnn3C(C)(C)C)N3CCN(C(=O)c4ccco4)CC3)cc2c1` (stereo not given) the value was 1.84% (inactive); for `Nc1ccc(-c2nnc(-c3ccc(N)cc3)o2)cc1`, 12.9% (inactive); for `Cc1cc(N(C)C)ccc1N=Nc1ccc2ncccc2c1`, 3.61% (inactive).

Consider `Nc1ccc(CCc2ccc(N)cc2)cc1`, for which the inhibition is 13.9% (inactive). Then `Nc1ccc(SC(F)(F)F)cc1`, with -3.64% (inactive); and `Nc1ccc(Sc2ccc([N+](=O)[O-])cc2)cc1`, with 7.67% (inactive); and `Nc1ccc(-c2cnc(-c3ccc(N)cc3)nc2)cc1`, with 9.16% (inactive). As to `CC(=O)c1ccc(N=Nc2ccc(N)cc2)cc1`, the inhibition was 0.6% (inactive). As for `CN(C)c1ccc(N=Nc2ccccc2Br)cc1`, the inhibition was 8.09% (inactive). As for `Cc1ccccc1C(=O)OCC(=O)Nc1cccc(S(=O)(=O)N2CCCCC2)c1`, the inhibition was 11.7% (inactive). `CN(C)S(=O)(=O)c1ccc(Cl)c(NC(=O)COc2ccccc2[N+](=O)[O-])c1`: the inhibition is 6.09% (inactive).

`CCN(CC1CCCO1)C(=O)c1cc(COc2ccc(OC)cc2Cl)on1` (stereo not given): the inhibition was -11.4% (inactive). Then `C[C@H](CO)N1C[C@H](C)[C@@H](CN(C)C(=O)Nc2ccccc2)Oc2c(NS(=O)(=O)c3ccc(F)cc3)cccc2C1=O`, with 3.18% (inactive). For `Cc1ccc(OCC(=O)Nc2ccc3oc(=O)ccc3c2)cc1` the value was 4.26% (inactive); for `O=C(Cc1ccsc1)N1CCN(S(=O)(=O)c2cccc(F)c2)CC1`, -3.87% (inactive). Then `CCN1CCN(CC(=O)N2c3ccccc3CC2C)CC1` (stereo not given), with 22.6% (inactive); and `CC1Cc2ccccc2N1C(=O)CN1CCCCC1` (stereo not given), with 2.91% (inactive). As for `CN(Cc1cccc(F)c1)C(=O)C1CC(=O)N(c2ccc3c(c2)OCCO3)C1` (stereo not given), the inhibition is 4.27% (inactive).

Take `Cc1c(Cl)ccc(S(=O)(=O)N2CCN=C2c2ccccc2)c1Cl`: the inhibition is 4.68% (inactive). As to `Cc1cc(Cl)cc2sc(NC(=O)c3ccco3)nc12`, the inhibition is 5.28% (inactive). Turning to `Cc1cc(Cl)cc2sc(NC(=O)C3CC3)nc12`, the inhibition is 5.72% (inactive). Consider `C/C(O)=C\c1nc2ccccc2oc1=O`, for which the inhibition was 18.1% (inactive). Turning to `CCS(=O)(=O)CCSc1nc2ccccc2o1`, the inhibition is -5.63% (inactive). In the case of `CCCCCN1C(C)=CC(=C(C#N)C#N)C=C1C`, the inhibition was 9.16% (inactive). On to `Cc1cccc2sc(N(CCN(C)C)C(=O)c3ccc4ccccc4c3)nc12`, for which the inhibition is 5.08% (inactive). For `O=c1[nH]cc(S(=O)(=O)N2CCN(c3ccc(F)cc3)CC2)c(=O)[nH]1`, the inhibition was 2.66% (inactive). For `Cc1cc(C(=O)Nc2nccs2)c2cc(F)ccc2n1` the value was 4.04% (inactive).

On to `O=C(COC(=O)c1ccco1)Nc1cccc(S(=O)(=O)N2CCCCC2)c1`, for which the inhibition was 0.12% (inactive). For `Cc1ccc(S(=O)(=O)N2CCOCC2)cc1NC(=O)CNCc1ccccc1Cl` the value was 8.04% (inactive). For `O=C(Nc1cccc(S(=O)(=O)N2CCCCC2)c1)c1ccco1` the value was -7.5% (inactive); for `Cc1ccc(S(=O)(=O)N2CCCCC2)cc1NC(=O)c1ccco1`, 15.5% (inactive). For `O=C(CNCc1ccco1)Nc1cc(S(=O)(=O)N2CCOCC2)ccc1N1CCCC1` the value was 24.8% (inactive); for `Cc1ccc(S(=O)(=O)N2CCOCC2)cc1C(=O)NCc1cccnc1`, 5.2% (inactive).
